# Among all 290,000 compounds or so, about 2,700 (0.93%) were called active.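 Rule for the calls: active = inhibition above the screen-wide mean plus 3 SD, computed separately per campaign (cut at about 16% in these data); inactive = the rest.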 This excerpt belongs to a sample that is enriched for actives.
# System: Heat shock protein HSP 90 (rabbit reticulocyte lysate; luciferase refolding)
# Assay: inhibitors of HSP90 chaperone activity – cell lysate, luminescence, primary screen (AID 1789);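 note: 0% = DMSO wells and 100% = 60 µM geldanamycin wells; inhibitors lower the luminescence because luciferase stays unfolded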
# Conditions: 3 h, at 5.6 µM, active compounds read high
row,SMILES,inhibition
1,CCOC(=O)c1cnc(SC)nc1Sc1ccc(Cl)cc1Cl,-1.52% (inactive)
2,CC(=O)Oc1ccc(-c2nc3c(C)cccc3c(=O)o2)cc1,-3.74% (inactive)
3,O=C(Nc1ccc2c(c1)OCCO2)C1CCCN(c2ncccn2)C1 (centres undefined),16.9% (active)
4,COc1ccc(NC(=O)C/C(C)=N/NC(=O)c2cnccn2)cc1Cl,-1.56% (inactive)
5,Cc1ccc(-c2noc(CNC(=O)c3ccoc3C)n2)cc1,4.35% (inactive)
6,Cc1cccc(CCNC(=O)Cn2ncc3c([nH]c4ccc(C)cc43)c2=O)c1,20.9% (active)
7,COc1ccc(CCNC(=O)C(=O)NCC2OCCN2S(=O)(=O)c2ccc(OC)c(C)c2)cc1 (centres undefined),3.33% (inactive)
8,CCOC(=O)N1CCN(Cc2nc3c(c(=O)n(C)c(=O)n3C)n2Cc2ccccc2)CC1,57.6% (active)
9,O=C(O)CCC(=O)Nc1ccc(OCC2CCCO2)cc1 (centres undefined),1.1% (inactive)
10,COc1cc(/C=N/Nc2nn3cnnc3c3ccccc23)cc(OC)c1OC,-1.69% (inactive)
11,COc1ccc(-n2nc(C(=O)NCC(=O)Nc3cccc(C)n3)c3ccccc3c2=O)cc1,0.84% (inactive)
12,Oc1cccc(/C=N/Nc2ccc(Cl)nn2)c1O,5.19% (inactive)
13,COc1ccc(C(=O)Nc2ccccc2C(=O)NCc2ccco2)cc1,-2.57% (inactive)
14,CCc1ccccc1OCC(=O)Nc1ccc2c(c1)OCCO2,-5.09% (inactive)
15,O=C(Cn1ncc(N2CCCC2)c(Br)c1=O)c1ccc(Cl)cc1,-0.91% (inactive)
16,Cc1ccc(C)c(OCc2cc(C(=O)N3CCN(c4cnccn4)CC3)no2)c1,-6.08% (inactive)
17,CC1Cn2c(nnc2-c2cccs2)S1 (centres undefined),27.3% (active)
18,CCN(CC)S(=O)(=O)c1ccc(-c2cn3ccc(C)cc3n2)cc1,1.15% (inactive)
19,COc1cc(/C=N/NC(=O)c2cc(C)n(-c3ccc(F)cc3)c2C)cc(OC)c1O,6.31% (inactive)
20,O=C(NCCCc1ccccc1)c1cc(COc2c(F)cccc2F)on1,-1.08% (inactive)
21,COc1ccc(-c2cc(=O)oc3cc(OC(C)C(=O)Nc4ccc(CN5CCOCC5)cc4)ccc23)cc1 (centres undefined),-1.3% (inactive)
22,COc1ccc(S(=O)(=O)NC(C)c2ccccc2)cc1C(=O)N1CCCCC1 (centres undefined),-0.07% (inactive)

row,SMILES,inhibition
1,CC(C)c1nnc(NC(=O)C2CC(=O)N(CCc3ccc(F)cc3)C2)s1 (centres undefined),-2.78% (inactive)
2,COC(=O)[C@@H](Cc1ccccc1)NC(=O)NCCc1ccccc1,5.73% (inactive)
3,COCCn1c(N)c(NCc2ccccc2)c(=O)[nH]c1=O,7.03% (inactive)
4,COc1ccc(Cl)cc1NC(=O)CN1CCN(C(=O)N2CCOCC2)CC1,-1.78% (inactive)
5,Cc1ccc2c(C)c(C(=O)N(C)CCC3CCCCO3)oc2c1C (centres undefined),-5.53% (inactive)
6,CCCc1nc2ccccc2c(C(=O)OCC(=O)c2ccc3c(c2)NC(=O)CO3)c1CC,10.5% (inactive)
7,Cn1c(-c2ccco2)nc2cc3ccccc3cc21,37.7% (active)
8,CCOc1ccc(OCc2ccc(C(=O)N(C)c3ccccc3)o2)cc1,23% (active)
9,Cc1ccc(S(=O)(=O)N(CCCN(C)C)Cc2ccc3c(c2)OCO3)cc1,-1.45% (inactive)
10,COCC1CCN(C(=O)CCc2nnc(C3(c4ccc(Cl)cc4)CCC3)o2)C1 (centres undefined),-3.96% (inactive)
11,N#C/C=C\Oc1ccc(Cl)cc1N,19.9% (active)
12,C=CCSc1nsc(NC(=O)Nc2cccc(C(C)=O)c2)n1,-1.06% (inactive)
13,COc1ccc(-c2nc3cc([N+](=O)[O-])ccc3o2)cc1OC,1.87% (inactive)
14,CCN(CC)CCN(C(=O)c1cc(Cl)sc1Cl)c1nc2cc3c(cc2s1)OCO3,0.85% (inactive)
15,CN(CC1CCCN(CCc2cccc(C(F)(F)F)c2)C1)C(=O)c1ccc2nc[nH]c2c1 (centres undefined),-5.74% (inactive)
16,CC(C)(C)Nc1nc(-c2ccccn2)nc2ccccc12,-0.49% (inactive)
17,O=C(OCC(=O)c1c[nH]c2ccccc12)c1cccc(O)c1,-4.88% (inactive)
18,O=C(COC(=O)/C=C/c1cccs1)NC1CCCCC1,1.87% (inactive)
19,COc1ccc(CNS(=O)(=O)c2cc(-c3cc(C)no3)ccc2C(C)C)cc1,6.8% (inactive)
20,Clc1ccc(-c2ncc3ccccn23)c(Cl)c1,4.35% (inactive)
21,COC(=O)c1sc(NC(=O)c2csc3c2CCCC3)nc1C,35.7% (active)
22,CC(=O)Oc1ccc2c(c1)C(=O)c1ccccc1C2=O,4.58% (inactive)

row,SMILES,inhibition
1,Cc1cccc(NC(=O)Nc2ccc(OCc3ccccc3)cc2)n1,-4.5% (inactive)
2,CCOCCOC(=O)C1=C(C)NC(=O)NC1c1ccc2c(c1)OCO2 (centres undefined),-3.33% (inactive)
3,Cc1ccc(Nc2nc(-c3ccc(O)cc3O)cs2)nc1,28.1% (active)
4,C=CCn1c(C)cc(C(=O)CN2C(=O)c3ccccc3C2=O)c1C,-0.12% (inactive)
5,c1ccc(CN2CCC(N=C3NN=C(c4ccc5c(c4)OCCO5)CS3)CC2)cc1,13.2% (inactive)
6,C=CCN(C(=O)Nc1ccc2c(c1)nc(C)n2C)c1ccccc1,2.61% (inactive)
7,O=C(O)c1ccc(/C=N/Nc2nc(N3CCCCC3)nc(N3CCCCC3)n2)cc1,1.51% (inactive)
8,CC(=O)c1ccc(NC(=O)Cn2c(=O)oc3ccccc32)cc1,-5.66% (inactive)
9,Cc1ccc(NS(=O)(=O)c2ccc(C)c(NC(=O)COc3ccc4ccccc4c3)c2)c(C)c1,3.5% (inactive)
10,O=C1CCC(C(=O)N2CCC(O)(c3ccccc3)CC2)CN1CCc1ccccc1 (centres undefined),-4.78% (inactive)
11,O=C(Nc1ccn(Cc2ccccc2)n1)c1n[nH]c([N+](=O)[O-])c1Cl,22.3% (active)
12,Nc1nnnn1/N=C/c1cccc(Br)c1,-1.72% (inactive)
13,O=C(Cc1ccccc1)Nc1ccc(C(=O)Nc2ccccc2C(=O)O)cc1,2.96% (inactive)
14,Cc1ccc2nc(/C(C#N)=C\c3ccc(OC(=O)c4cccs4)cc3)[nH]c2c1,30.5% (active)
15,CCN(CCCNC(=O)CCn1c(=O)[nH]c2ccsc2c1=O)c1ccccc1,0.39% (inactive)
16,COC(=O)c1sc(NC(=O)c2ccc(OC)cc2OC)nc1C,36.3% (active)
17,COc1cc(OC)cc(C(=O)NCCSCc2ccc(Cl)cc2)c1,2.62% (inactive)
18,COc1ccc(-n2nnnc2-c2nc3ccccc3s2)cc1,19.1% (active)
19,COc1cc(C(=O)N2CCN(C)CC2)cc(OC)c1OC,-1.01% (inactive)
20,CCSc1nnc(SCC(=O)NNC(=O)c2ccccc2F)s1,-3.94% (inactive)

# Source: PubChem BioAssay AID1789 (The Scripps Research Institute Molecular Screening Center, 2009)
